Source: PubChem BioAssay (National Center for Advancing Translational Sciences (NCATS))
Shown is part of a subset that was picked to be rich in hits.
Shiga toxin inh: A qHTS for Small Molecule Inhibitors of Shiga Toxin. inhibition, % at 38.7 µM. Vero cells, Shiga toxin protein synthesis inhibition reporter. actives 9.2% (n = 290,000); in the data active = inhibition mostly above about 28%, no sharp cut-off; inactive = mostly below about 43%; note: 0% is about no effect
AMA1-RON2 inh: qHTS for Inhibitors of AMA1-RON; Towards Development of Antimalarial Drug Lead: Primary Screen; Plasmodium falciparum AMA1 (3D7) - RON2 peptide interaction; AlphaScreen AMA1-biotinylated RON2 peptide binding; Potency, µM (titrated, usually from 58.2 µM), without a hit: at the highest dose activity change, negative = inhibition, most hits filed as inhibitors; actives 0.2% (n = 360,000); active = well fitted inhibition curve with a large enough effect; inconclusive = small, poorly fitted or top-dose-only effect; inactive = no such curve, though single readings can be large or run the other way;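 note: potency is the fitted concentration of half-maximal effect; 0% = vehicle wells and -100% = peptide control; nearly all actives have a fitted effect of over 45% in size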
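AMA1 (3D7) with his tag at 25 nM final met compounds first, then biotinylated RON2 peptide at 25 nM; detection used donor plus acceptor beads, 10 µg/mL apiece, read by AlphaScreen after 30 min at room temperature.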
CHX counter: Cycloheximide Counterscreen for Small Molecule Inhibitors of Shiga Toxin. cell reporter, cycloheximide protein synthesis inhibition counterscreen. max response, %. actives 12% (n = 300,000). AID 2314, 2010; in the data active = max response mostly above about 13%, no sharp cut-off; inactive = mostly below about 14%; note: read at 38.3 µM for the half of the compounds with a filed dose; 0% is about no effect
Lassa entry inh: qHTS for Inhibitors of binding or entry into cells for Lassa Virus. Lassa virus pseudotype entry inhibition, cell reporter. Potency, µM (series often up to 37.9 µM), for the others: at the highest dose activity change, negative = inhibition, usual class: inhibitors. actives 1.2% (n = 300,000); calls by dose curve; tested in HEK293 cells; note: potency is the fitted concentration of half-maximal effect; % is set by controls: 0 for no effect and ±100 for the full control effect; nearly all actives have a fitted effect of over 50% in size
Marburg entry inh: qHTS for inhibitors of binding or entry into cells for Marburg Virus | Marburg virus pseudotyped entry inhibition, cell reporter | Potency, µM (titrated, usually from 37.8 µM), for inactives: at the top dose activity change, negative = inhibition, hits mostly inhibitors | actives 1.8% (n = 300,000) | AID 540276, 2011; calls by dose curve; tested in HEK293 cells; note: potency is the fitted concentration of half-maximal effect; % is set by controls: 0 for no effect and ±100 for the full control effect
* marks the source's active call; other numbers are inactive results; ? = inconclusive; . = no result shown; + = active, no number; [ ] = another dose, or the depositor's remark.

SMILES | Shiga toxin inh | AMA1-RON2 inh | CHX counter | Lassa entry inh | Marburg entry inh
COc1ccc(Nc2cc(C(=O)NC3CCCC3)c3ccccc3n2)cc1 | . | . | . | -2%[46.1 µM] | 14%[46.1 µM]
CCN(CC)CCN(C(=O)C1=COCCO1)c1nc2cc(C)cc(C)c2s1 | -8 | 3% | -1 | -14% | 11µM*
O=C(CCC1CCCN(c2ncccn2)C1)N1CCN(c2ccccn2)CC1 (centres undefined) | 12 | -10% | -1 | . | .
CCN(CC(=O)Nc1cc(S(=O)(=O)N2CCCCC2)ccc1C)Cc1ccccc1 | . | -3% | . | ? | ?
Cc1ccc(NC2=C/C(=N\S(=O)(=O)c3cccs3)c3ccccc3C2=O)c(C)c1 | 7 | 4.5µM* | 13* | ? | ?
CCOC(=O)c1c(NC(=O)CSc2nnnn2-c2ccc3c(c2)OCCO3)sc(C)c1C | 5 | 13% | 12 | ? | 0%
COc1ccc(OCc2nc(N)nc(Nc3cccc(C)c3C)n2)cc1 | -6 | 1% | -1 | 14% | ?
Cc1sc2ncnc(Sc3ccccc3C(=O)Nc3ccc(Br)cc3)c2c1C | 51* | -8% | 29* | -19% | -18%
Oc1c(C=C2N=c3ccccc3=N2)sc(=S)n1-c1ccc(F)cc1 | 13 | 21% | 0 | ? | -5%
COc1cccc(C2=CC(c3cccc(OC)c3OC)n3nnnc3N2)c1 (centres undefined) | 41* | 34% | 30* | ? | ?
COC(=O)c1coc(-c2ccc(OC)cc2)c1C(=O)OC | 71 | 2% | 43* | 3% | ?
Cc1cc(C)c(C#N)c(SCc2nc3ccccc3c(=O)[nH]2)n1 | 27 | -23% | 17 | 3.2µM* | 1.1µM*
O=C(CCN1C(=O)c2ccccc2C1=O)N1CCC(c2ccccc2)C1 (centres undefined) | 123 | -10% | 21* | 3% | 2%
O=C(N/N=C/c1c[nH]c2ccccc12)c1ccn[nH]1 | 46 | 30% | 28* | . | .
O=c1c2ccccc2nc(/C=C/c2ccc([N+](=O)[O-])o2)n1CCCO | 27 | 2% | 18* | 4.5µM* | 2µM*
CSc1nnc(CCCCCNC(=O)OC(C)(C)C)o1 | 16 | -5% | 8 | ? | -9%
O=C(NC(=S)Nc1ccccc1)C1CCCCC1 | -14 | -6% | -1 | . | .
CCC(=O)Nc1ccc2c(c1)ncn2-c1ccccc1 | 85* | 4% | 33* | ? | 0%
CN(CCCCCC(=O)/C=N\O)Cc1ccccc1 | . | . | . | . | 0%
O=C(c1cc(S(=O)(=O)N2CCOCC2)ccc1Cl)N1CCCCC1CO (centres undefined) | . | 4% | . | -3%[46.1 µM] | 1%[46.1 µM]
CCN(CC(=O)Nc1ccccc1OC)C(=O)CSCC(=O)Nc1ccc(OC)cc1 | . | 73% | . | -17% | 11%[46.1 µM]
CCN(Cc1ccccc1)S(=O)(=O)c1ccc(C(=O)N(CCCN(C)C)c2nc3c(F)cccc3s2)cc1 | -3 | -23% | -4 | ? | 8.9µM*
CN1CCOCCOCCN(C)C1=O | -14 | 1% | -5 | 0% | 20%
CCOc1ccccc1NC(=O)c1nnn(CC(=O)Nc2cc(C)cc(C)c2)c1N | 18 | -2% | 3 | -5%[46.1 µM] | -13%[46.1 µM]
Cc1ccc2nc(/C(C#N)=C\c3ccc(Oc4ccc(C(F)(F)F)cc4[N+](=O)[O-])cc3)[nH]c2c1 | 79* | 23% | 31* | -2% | ?
SMILES | Shiga toxin inh | AMA1-RON2 inh | CHX counter | Lassa entry inh | Marburg entry inh
Nc1c(-c2ccccc2)cnc2c(-c3ccccc3)cnn12 | 130* | 55% | 52* | . | .
Cc1ccsc1/C=N/Nc1ncc(Cl)cc1Cl | 119* | -10% | 32* | ? | -24%
Cc1ccc(/C=N/Nc2cn[nH]c(=O)n2)o1 | 88* | 44% | 24* | 15%[46.1 µM] | -10%[46.1 µM]
CC1CCN(C(=S)SCc2nc(N)nc(Nc3ccccc3)n2)CC1 | 35* | -8% | 25* | . | .
O=c1c2ccccc2nc2c3ccccc3cnn12 | 78* | 1% | 40* | . | .
CC(C)(C)c1ccc(C(=O)c2c[nH]c(C(=O)O)c2)cc1 | 36 | 0% | 29* | ? | 0%[46.1 µM]
O=C(Nc1ccc2c(c1)OCO2)C1CC1 | . | 17% | . | 5% | ?
CC(C)Cn1cc(NC(=O)NCc2cccc(Cl)c2)c2ccccc2c1=O | . | . | . | 11%[46.1 µM] | .
COc1ccc(CC(=O)NCc2ccc3c(c2)CCN3C(=O)c2ccc(Cl)cc2)cc1OC | . | . | . | 11µM* | .
COc1ccccc1C(=O)NC(=O)COC(=O)c1ccc(C)o1 | . | -7% | . | 0% | 3%[46.1 µM]
COc1ccccc1OCC(=O)Nc1ccc(Cl)cc1 | 51* | 4% | 24* | ? | 14%
CC(=O)Nc1ccc(S(=O)(=O)N2CCN=C2SCc2ccc(C)cc2)cc1 | 88* | -2% | 50* | . | .
Cc1cc(NC(=O)CN2CC(C)OC(C)C2)n(-c2nc3ccccc3s2)n1 (centres undefined) | -8 | 35% | -7 | -9% | 18%
O=C(CC(=O)c1ccccc1O)c1cccc(F)c1 | 56* | 41% | 34* | ? | ?
CSCCC(NC(=O)c1ccccc1)C(=O)N1CC=C(c2ccccc2)CC1 (centres undefined) | 11 | -1% | 11 | 11µM* | ?
Cn1c(NCCN2CCCC2)nc2cc(-c3ccccc3)sc2c1=O | . | -3% | . | . | .
CCOC(=O)CSc1nc2ccccc2c(=O)n1CCN1CCOCC1 | 16 | 0% | -2 | 31% | 5%
O=C(N[C@@H](Cc1ccccc1)C(=O)N[C@@H](Cc1ccccc1)C(=O)O)OCc1ccccc1 | . | 6% | . | . | .
CCN1C[C@@H]2[C@@H]3C(=O)N(C)C(=O)[C@@H]3[C@](CC)(C(=O)OC)N2C1=NCc1ccccc1 | . | -11% | . | . | .
Cc1ccc(-c2nc3ccccc3c(=O)n2-c2cccc(C)n2)cc1 | 10 | 14% | 1 | 6% | ?
Cc1ccc(S(=O)(=O)/N=C2\C=C(NS(=O)(=O)c3ccccc3)C(=O)c3ccccc32)cc1 | . | -18% | . | 1% | -1%[46.1 µM]
CC(C)c1ccc(C(=O)N(c2ccccn2)C(C)c2ccco2)cc1 (centres undefined) | 90* | -6% | 30* | ? | 1%
O=C(CCNS(=O)(=O)c1ccccc1)OCC(=O)c1ccc[nH]1 | . | 13% | . | -9%[46.1 µM] | -13%
C=CCNC(=O)/C(C#N)=C/c1ccccc1OCc1ccc(C(=O)OC)cc1 | 14 | -5% | -2 | . | -2%
CC(C)(C)c1ccc(C(=O)NC(=S)Nc2sc3c(c2C#N)CCC3)cc1 | 18* | -1%[2.32 µM] | 12* | ? | ?
O=C(O)C(Cc1ccc2c(c1)oc1ccccc12)NCP(=O)(O)O (centres undefined) | -13 | . | 10 | . | .
CCn1nnnc1SCC(=O)Nc1nc2ccc(OC)cc2s1 | + | 6% | 25* | -15% | 2%[46.1 µM]
